Test results as given in PubChem BioAssay.

The molecules below were run on Inhibin beta A chain (activin A) (assay: INHBA (activin A) binders on microarrays, primary screen, biochemical, small-molecule microarray, 635 nm fluorescence scan (AID 1107;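 also: mouse activin A protein probed at 4.33 µg/mL on printed slides; score merges bound-protein fluorescence near 667 nm with spot signal-to-noise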)). Conditions: small-molecule microarray binding, higher = more signal.
Work on COCCOC(=O)N1C(=O)[C@@]2(c3cc(C#CC4=CCCCC4)ccc31)[C@H](c1ccccc1OCCO)N1[C@H](c3ccccc3)[C@H](c3ccccc3)OC(=O)[C@H]1[C@@H]2C(=O)Nc1nc2ccccc2s1 yielded a composite z-score of 0.936.
CCCNC(=O)[C@@H]1c2ccccc2C(=O)N(C(C)C)[C@H]1c1ccc(CO)cc1 gave a composite z-score of 0.534.
In the case of CCCCO[C@H]1C[C@H]2C(I)=C[C@@H]1C(=O)[C@]21CO1, the composite z-score is reported as 0.173.
CC(C)(C)OC(=O)CC[C@]1(C(=O)NCC(O)CO)N=C(c2ccc(OCCCO)cc2)O[C@H]1c1ccccc1 (stereo partly specified) gave a composite z-score of -0.0014.
C=CC[C@]1(C(=O)O)COC(c2ccc(OCCCO)cc2)=N1 showed a composite z-score of 0.888.
For CN1C(=O)C2C=CC(C(O)c3ccccn3)N(N(c3ccccc3)c3ccccc3)C2C1=O (stereo unspecified), the composite z-score was 0.79.
With [N-]=[N+]=NCc1ccccc1C[C@@]1(C(=O)N2CCOCC2)N=C(c2ccc(OCCCO)cc2)O[C@@H]1c1ccccc1 the composite z-score was 0.686.
With CC(=O)NCCCC[C@@H]1NC(=O)[C@@H]2C[C@H](C(=O)NCCCC[N+](C)(C)C)[C@H](c3ccc(O)cc3)N2C1=O the composite z-score was -0.261.
C[C@H]1NC(=O)[C@@]23C(=O)N[C@@H](Cc4ccccc4)C2[C@H](C)[C@@]2(C)O[C@H]2C3/C=C/C/C=C\CNC(=O)[C@H](Cc2ccccc2)NC1=O (stereo partly specified) showed a composite z-score of 1.34.
For [N-]=[N+]=Nc1ccccc1C[C@]1(C(N)=O)N=C(c2ccc(OCCCO)cc2)O[C@H]1c1ccccc1N=[N+]=[N-], the composite z-score was 1.25.
O=C1O[C@@H](c2ccccc2)[C@@H](c2ccccc2)N2[C@@H](c3ccc(O)cc3)[C@]3(C(=O)Nc4ccc(C#CC5=CCCCC5)cc43)[C@@H](C(=O)NC[C@H](O)c3ccccc3)[C@H]12 showed a composite z-score of 1.02.
CCOC(=O)C1=CC[C@@H](c2ccccc2C(F)(F)F)N(S(=O)(=O)c2ccc(C)cc2)[C@H]1c1ccc(C#N)cc1 showed a composite z-score of 0.307.
With O[C@@H](Cc1ccccc1)[C@@H](/C=C/C1CC1)N(CC#Cc1ccccc1)Cc1cccc(Cl)c1 the composite z-score was 0.285.
CN(C)CCCCNC(=O)[C@@H]1C[C@@H]2C(=O)N[C@@H](Cc3ccccc3)C(=O)N2[C@@H]1c1cccc(OCCO)c1 gave a composite z-score of 0.0765.
Work on COc1ccc([Si](C)(C)[C@@H]2[C@@H](CC(=O)N(CCO)Cc3ccccc3)O[C@]3(C(=O)N(c4ccccc4)c4ccccc43)[C@H]2C)cc1 yielded a composite z-score of 0.872.
For CC=CC(O)C1C=CC2C(=O)N(c3ccccc3)C(=O)C2N1Nc1ccccc1F (stereo unspecified), the composite z-score was 1.21.
C=CC1c2cc(O)c(OC)cc2CCN1Cc1cc2c(cc1Br)OCO2 (stereo unspecified) was tested, and the composite z-score was 1.9.
For CC(C)C(CO)N1C(=O)[C@@H]2C3C(=O)OCCC/C=C\[C@H]3OC23C=CCN(C(C)(C)C)C(=O)[C@@H]13 (stereo partly specified), the composite z-score was 1.05.
[N-]=[N+]=NCc1ccccc1C[C@@]1(C(=O)N2CCCCC2)N=C(c2ccc(OCCCO)cc2)O[C@@H]1c1ccccc1 showed a composite z-score of 1.05.
O=C1C[C@@](C(=O)NCCN2CCOCC2)(c2ccc([N+](=O)[O-])cc2)[C@@H](c2ccc(CO)cc2I)N1C1CCCCC1 gave a composite z-score of 0.454.
Work on COC(=O)c1c(CC[C@@H](CO)NC(=O)N2CCC[C@H]2Cn2cc(Cc3ccccc3)nn2)oc(C(C)=O)c1C(=O)OC yielded a composite z-score of 0.268.
O=C1NC(=O)C2C1C=CC(C(O)c1cccc3ccccc13)N2Nc1ccc(Cl)cc1Cl (stereo unspecified) was tested, and the composite z-score was 1.01.
N#Cc1ccc(C(O)C2C=CC3C(=O)N(c4ccccc4)C(=O)C3N2Nc2ccccc2)cc1 (stereo unspecified) showed a composite z-score of 0.877.
COC(=O)[C@@]1(Cc2ccc(OC)cc2)[C@H]2c3cc(C(=O)N(C)C)n(C[C@H](O)CO)c3C[C@H]2CN1C(=O)c1ccccc1 gave a composite z-score of 1.39.
COc1cc(OC)c(C(O)C2C=CC3C(=O)N(c4ccccc4)C(=O)C3N2Nc2ccccc2)cc1Br (stereo unspecified) gave a composite z-score of 0.791.
COCCCNC(=O)[C@@]1(Cc2ccccc2N=[N+]=[N-])N=C(c2ccc(OCCCO)cc2)O[C@H]1c1ccccc1 gave a composite z-score of 1.14.
In the case of C=C(C)C1CCC(C(O)C2C=CC3C(=O)N(C)C(=O)C3N2N2CCCCC2)CC1 (stereo unspecified), the composite z-score is reported as 1.42.
Cc1ccc(S[C@]2(C(=O)O)CC(=O)N(C3Cc4ccccc4C3)[C@@H]2c2ccc(CO)cc2)cc1 gave a composite z-score of 1.19.
For O=C1C2C=CC(C(O)c3ccc(Br)cc3)N(Nc3ccccc3F)C2C(=O)N1c1ccccc1 (stereo unspecified), the composite z-score was 0.404.
CC(C)(C)N1CC=CC23O[C@@H]4C=CCCOC(=O)C4[C@H]2C(=O)N(CCO)[C@@H]3C1=O (stereo partly specified) showed a composite z-score of 0.0863.
Work on C=CCNC(=O)[C@H]1[C@@H]2C(=O)O[C@@H](c3ccccc3)[C@@H](c3ccccc3)N2[C@@H](c2ccc(O)cc2)[C@]12C(=O)N(C(=O)OCCOC)c1ccccc12 yielded a composite z-score of 0.204.
Molecule C[C@@H]1NC(=O)[C@@]23C(=O)N[C@@H](Cc4ccccc4)C2[C@H](C)[C@@]2(C)O[C@H]2C3/C=C/C/C=C\CNC(=O)[C@@H]2CCCN2C1=O (stereo partly specified) has a composite z-score of 1.35.
Molecule COCCOC(=O)N1C(=O)[C@@]2(c3cc(C#Cc4ccc(OC)cc4)ccc31)[C@H](C(=O)Nc1nc3ccccc3s1)[C@H]1C(=O)O[C@H](c3ccccc3)[C@H](c3ccccc3)N1[C@@H]2c1ccc(O)cc1 has a composite z-score of 0.318.
CN(C)C(=O)C1N=C(c2ccc(OCCCO)cc2)N(c2ccccc2)O1 (stereo unspecified) was tested, and the composite z-score was -0.319.
For O=C(NCC(F)(F)F)[C@@H]1c2ccccc2C(=O)N(Cc2ccc(OC(F)(F)F)cc2)[C@H]1c1ccc(CO)cc1, the composite z-score was 0.551.
In the case of [N-]=[N+]=Nc1ccccc1[C@H]1OC(c2ccc(OCCCO)cc2)=N[C@@]1(Cc1ccccc1)C(=O)N1CCCCC1, the composite z-score is reported as 1.03.
